Source: PubChem BioAssay
Active and inactive are the calls of the source. Unless noted, how the calls were made is not given here.

Tests used:
[1] = test system: XIP peptide (Xip251-270) binding; assay: XIP fragment 251-270 binding compounds – biochemical, small-molecule microarray, fluorescence 635/667 nm, 0.1 µg/mL protein, primary screen (AID 1182); conditions: fluorescent protein binding, 635 nm, higher = more signal, called active from +8 up or from −8 down
XIP peptide (Xip251-270) = assay: compounds binding XIP fragment 251-270 – biochemical, small-molecule microarray, fluorescence 635/667 nm, 0.5 µg/mL protein, primary screen (AID 1183); conditions: fluorescence 635 nm, higher = more signal
[2] = blood-stage malaria parasite viability loss – strain 3D7, DAPI fluorescence, 100 nL, primary screen (AID 1184);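 further: parasites grown inside human red blood cells in medium with human serum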; conditions: P. falciparum 3D7 growth, 3 d, higher = more signal
[3] = molecular target: Homeobox protein Hox-A13 (Mus musculus) (UniProt Q62424); assay: disruptors of Hoxa13 oligonucleotide interaction – biochemical, fluorescence polarization, labeled oligonucleotide, primary screen (AID 1185); conditions: Hoxa13:DNA binding, 15 min, higher = more signal, called active from +8 up or from −8 down
Homeobox protein Hox-A13 (Mus musculus), sequence (Q62424 whole entry, looked up): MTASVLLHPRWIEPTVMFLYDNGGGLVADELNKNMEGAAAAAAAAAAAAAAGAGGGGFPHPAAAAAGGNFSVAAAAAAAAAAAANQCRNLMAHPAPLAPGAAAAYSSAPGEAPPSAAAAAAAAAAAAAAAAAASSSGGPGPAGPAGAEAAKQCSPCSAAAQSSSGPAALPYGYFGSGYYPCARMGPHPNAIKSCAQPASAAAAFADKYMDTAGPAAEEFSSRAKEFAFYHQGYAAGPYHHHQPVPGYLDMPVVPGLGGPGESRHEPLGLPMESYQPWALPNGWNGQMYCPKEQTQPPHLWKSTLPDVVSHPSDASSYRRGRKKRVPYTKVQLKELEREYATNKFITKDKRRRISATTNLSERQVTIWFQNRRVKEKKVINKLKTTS

[4] = blockers of DNA damage checkpoint Chk1 activation – imaging, HeLa, hydroxyurea, phospho-Chk1 antibody, percent positive cells, primary screen (AID 1186); conditions: hydroxyurea-induced phospho-Chk1 immunofluorescence imaging, higher = more signal
[5] = blockers of DNA damage checkpoint Chk1 activation – imaging, HeLa, hydroxyurea, phospho-Chk1 nuclear intensity, primary screen (AID 1187); conditions: hydroxyurea-induced phospho-Chk1 immunofluorescence imaging, higher = more signal

SMILES | composite z-score [1] | composite z-score (XIP peptide (Xip251-270)) | z-score [2] | z-score [3] | z-score [4] | z-score [5]
CN1C(=O)C2C=CC(C(O)COCc3ccccc3)N(Nc3ccccc3)C2C1=O (stereo not given) | -0.184 (inactive) | 0.311 | 0.872 | -2.91 (inactive) | 0.466 (inactive) | 0.764 (inactive)
COc1cc(NN2C(C(O)c3ccc(I)cc3)C=CC3C(=O)N(C)C(=O)C32)cc(OC)c1OC (stereo not given) | 1.42 (inactive) | -0.064 | -0.336 | -1.63 (inactive) | -0.297 (inactive) | -0.449 (inactive)
CCOC(=O)C1=CC[C@@H](c2ccc(N(CC)CC)cc2)N(S(=O)(=O)c2ccc(C)cc2)[C@H]1c1ccc([N+](=O)[O-])cc1 | 0.326 (inactive) | 0.357 | -2.1 | -1.99 (inactive) | 0.0638 (inactive) | -0.244 (inactive)
CN(C)CCCCNC(=O)[C@H]1C[C@H]2C(=O)N[C@@H](CCCC[N+](C)(C)C)C(=O)N2[C@H]1c1cccc(OCCO)c1 | 1.42 (inactive) | 0.689 | -0.0344 | -3.83 (inactive) | -0.0589 (inactive) | -0.216 (inactive)
CCCCC(CC)C(O)C1C=CC2C(=O)NC(=O)C2N1Nc1ccccn1 (stereo not given) | 0.327 (inactive) | 0.781 | 0.133 | -3.87 (inactive) | 0.0438 (inactive) | -0.119 (inactive)
C=C(/C(=C/C[C@@H](OC(=O)c1ccncc1)c1cccc(OCCO)c1)c1cc(C(=O)OC)ccc1OC)C(C)C | 0.577 (inactive) | 0.723 | -3.13 | -3.8 (inactive) | -0.185 (inactive) | -0.235 (inactive)
O=C1O[C@@H](c2ccccc2)[C@@H](c2ccccc2)N2[C@@H](c3ccc(O)cc3)[C@]3(C(=O)Nc4ccc(C#CC5=CCCCC5)cc43)[C@@H](C(=O)Nc3nc4ccccc4s3)[C@H]12 | 0.433 (inactive) | 0.708 | -0.775 | 3.56 (inactive) | -0.315 (inactive) | -0.363 (inactive)
C=CCC(OC(C)=O)[C@@H]1[C@@H](N(Cc2cccc3ccccc23)C(=O)Cc2ccc(F)cc2)c2cc(OCCCO)ccc2N1C(=O)Cc1ccc(OC)cc1 (stereo not given in full) | -0.51 (inactive) | -0.189 | -1.64 | -0.902 (inactive) | -0.0456 (inactive) | -0.301 (inactive)
C=CCOC(=O)[C@@H]1[C@H]2C(=O)O[C@H](c3ccccc3)[C@H](c3ccccc3)N2[C@H](c2ccc(OCCOC(=O)[C@H]3C[C@H]4C(=O)N[C@@H](Cc5ccccc5)C(=O)N4[C@H]3c3cccc(OCCO)c3)cc2)[C@@]12C(=O)Nc1ccc(I)cc12 | 2.12 (inactive) | 0.813 | 0.143 | 6.79 (inactive) | -0.173 (inactive) | 0.0575 (inactive)
C=C(/C(=C/C[C@@H](OC(C)=O)c1ccccc1OCCO)c1cnc2ccccc2c1)C(C)C | 0.143 (inactive) | 0.339 | -2.62 | -5.18 (inactive) | 0.642 (inactive) | 0.0715 (inactive)
Cc1ccccc1C(O)C1C=CC2C(=O)N(Cc3ccccc3)C(=O)C2N1n1cnnc1 (stereo not given) | 0.598 (inactive) | 0.58 | -0.318 | -3.23 (inactive) | 0.135 (inactive) | -0.544 (inactive)
CN1C(=O)C2C=CC(C(O)c3cccc4ccccc34)N(NC(=O)OC(C)(C)C)C2C1=O (stereo not given) | 0.704 (inactive) | 0.586 | 0.99 | -3.88 (inactive) | 0.326 (inactive) | -0.397 (inactive)
C[N+](C)(C)CCCC[C@@H]1NC(=O)[C@@H]2C[C@H](C(=O)NCCCCCNC(=O)CS)[C@H](c3cccc(OCCO)c3)N2C1=O | 0.17 (inactive) | -0.0808 | 0.0793 | -3.31 (inactive) | -0.209 (inactive) | -0.123 (inactive)
CC1(C)[C@@H]2CC(C(O)C3C=CC4C(=O)N(c5ccccc5)C(=O)C4N3Nc3ccccc3F)=C[C@@H]1C2 (stereo not given in full) | 0.572 (inactive) | 0.458 | -0.59 | -2.4 (inactive) | 0.498 (inactive) | 0.749 (inactive)
O=C1C[C@@](C(=O)O)(c2ccc([N+](=O)[O-])cc2)[C@@H](c2ccc(CO)cc2)N1CC12CC3CC(CC(C3)C1)C2 | 0.312 (inactive) | 0.748 | -0.626 | -3.96 (inactive) | -0.226 (inactive) | -0.715 (inactive)
[N-]=[N+]=NCc1ccccc1C[C@@]1(C(=O)NCCN2CCOCC2)N=C(c2ccc(OCCCO)cc2)O[C@@H]1c1ccccc1CN=[N+]=[N-] | 0.607 (inactive) | 0.743 | -2.22 | -11.2 (active) | 0.243 (inactive) | 0.693 (inactive)
Cc1ccccc1C(O)C1C=CC2C(=O)N(C)C(=O)C2N1Nc1ccc([N+](=O)[O-])cc1[N+](=O)[O-] (stereo not given) | 3.99 (inactive) | 0.476 | 0.368 | -4.08 (inactive) | 0.348 (inactive) | -0.0828 (inactive)
CCCC=C(CCC)[C@@H](NS(=O)(=O)c1cccc2cccnc12)c1ccc(C(=O)OC)cc1 | -0.357 (inactive) | 0.315 | -0.271 | -2.22 (inactive) | -0.767 (inactive) | -0.492 (inactive)
C=CCC(OC(C)=O)[C@@H]1[C@@H](N(Cc2ccc(-c3cccc(C(F)(F)F)c3)o2)C(=O)c2cccc3ccccc23)c2cc(OCCCO)ccc2N1C(=O)c1ccc(-c2ccccc2)cc1 (stereo not given in full) | -0.0517 (inactive) | -0.131 | -3 | -2.39 (inactive) | -0.403 (inactive) | -0.16 (inactive)
CC(=O)NCCCC[C@@H]1NC(=O)[C@@H]2C[C@H](C(=O)NCCCC[N+](C)(C)C)[C@H](c3cccc(OCCO)c3)N2C1=O | 0.383 (inactive) | 0.446 | -0.102 | -2.25 (inactive) | -0.349 (inactive) | -0.317 (inactive)
Cc1ccc(S[C@]2(C(=O)O)CC(=O)N(Cc3ccccc3C(F)(F)F)[C@@H]2c2ccc(CO)cc2)cc1 | -0.161 (inactive) | -0.174 | 0.212 | -3.21 (inactive) | -0.511 (inactive) | -0.53 (inactive)
CC[C@@H]1[C@@H]2C3C(=O)N(CC)C(=O)C3CC(=O)[C@@H]2[C@H](c2ccc(C)cc2)N1S(=O)(=O)c1ccc(C)cc1 (stereo not given in full) | -0.363 (inactive) | 0.73 | -0.226 | -3.54 (inactive) | -1.51 (inactive) | -1.33 (inactive)
CC1=C2[C@@H](CCc3ccccc3)OB(O)C[C@@H]2[C@@H]2C(=O)C=CC(=O)[C@@H]2C1 | -0.387 (inactive) | 0.403 | -1.15 | -6.24 (inactive) | 1.15 (inactive) | 1.1 (inactive)
CN(C)CCCC[C@@H]1NC(=O)[C@H]2C[C@@H](C(=O)NCCCCCCNC(=O)CS)[C@@H](c3ccc(O)cc3)N2C1=O | 1.44 (inactive) | 0.868 | 0.323 | -2.87 (inactive) | -0.346 (inactive) | 0.128 (inactive)
NC(=O)[C@H]1[C@@H]2C(=O)O[C@@H](c3ccccc3)[C@@H](c3ccccc3)N2[C@@H](c2ccc(O)cc2)[C@]12C(=O)Nc1ccc(C#CC3(O)CCCCCC3)cc12 | 0.366 (inactive) | 0.836 | -1.85 | -1.28 (inactive) | 0.526 (inactive) | 0.301 (inactive)
CN(C)C(=O)[C@@]1(CCC(=O)OC(C)(C)C)COC(c2ccc(OCCCO)cc2)=N1 | 0.9 (inactive) | 0.846 | 0.388 | -3.81 (inactive) | -0.0526 (inactive) | 0.337 (inactive)
C=CCOC(=O)[C@@H]1[C@H]2C(=O)O[C@H](c3ccccc3)[C@H](c3ccccc3)N2[C@H](c2ccc(OCCOC(=O)[C@@H]3C[C@@H]4C(=O)N[C@@H](CCCCNC(C)=O)C(=O)N4[C@@H]3c3ccc(O)cc3)cc2)[C@@]12C(=O)Nc1ccc(I)cc12 | 0.0787 (inactive) | 0.794 | -1.61 | -0.385 (inactive) | 0.552 (inactive) | 0.882 (inactive)
CC(C)C[C@@H]1NC(=O)[C@@H]2C[C@H](C(=O)NCCCC[N+](C)(C)C)[C@H](c3cccc(OCCO)c3)N2C1=O | 0.974 (inactive) | 0.0734 | 0.0751 | -3.05 (inactive) | -0.366 (inactive) | -0.333 (inactive)
COCCOC(=O)N1C(=O)[C@@]2(c3cc(C#CCC(C(=O)OC)C(=O)OC)ccc31)[C@H](C(=O)N1CCCCCCC1)[C@H]1C(=O)O[C@H](c3ccccc3)[C@H](c3ccccc3)N1[C@@H]2c1ccc(O)cc1 | 0.825 (inactive) | 0.729 | -2.22 | -0.454 (inactive) | -0.15 (inactive) | -0.367 (inactive)
CC(C)CNC(=O)[C@@]1(C)c2ccccc2C(=O)N(Cc2ccccc2)[C@H]1c1ccc(CO)cc1 | 1.06 (inactive) | -0.951 | 0.301 | -2.75 (inactive) | 0.105 (inactive) | -0.267 (inactive)
